Laboratory results as given in the supplement of paper PMC12067926.

Tests used:
Assay in all cases: relative growth (AUC of 72 h growth curve relative to DMSO control, dAUC) (ratio); higher = more growth (less inhibition), active = hit call of the paper
Settings in all cases: 20 µM;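 active = growth AUC significantly below the DMSO wells by Dunnett test; inactive = the rest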
[1] = tested on: Prolinoborus 1 (Prolinoborus fasciculus)
How it was run: (§1)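 Each chemical was tested at 20 µM (1% DMSO) in 96-well plates seeded with a 1:100 dilution of cultures grown to carrying capacity in Luria–Bertani medium. These were isolates from Icelandic stream sediments and Silwood Park soil, as well as whole sediment communities. A plate reader took A600 readings hourly over 72 h, and three biological replicates were averaged. Relative growth (dAUC) is the spline-integrated area under the growth curve relative to the mean of the DMSO controls.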

[2] = tested on: Pseudomonas 1 (Pseudomonas baetica)
How it was run: as §1

[3] = tested on: Pseudomonas 2 (Pseudomonas vancouverensis)
How it was run: as §1

[4] = tested on: Pseudomonas 3 (Pseudomonas mandelii)
How it was run: as §1

[5] = tested on: Pseudomonas 4 (Pseudomonas peli)
How it was run: as §1

[6] = tested on: Pseudomonas 5 (Pseudomonas baetica)
How it was run: as §1

[7] = tested on: Pseudomonas 6 (Pseudomonas sp.)
How it was run: as §1

[8] = tested on: Rhizobium 1 (Rhizobium herbae)
How it was run: as §1

[9] = tested on: Serratia 1 (Serratia sp. 2015-2462-01)
How it was run: as §1

[10] = tested on: Sphingomonas 2 (Sphingomonas sp.)
How it was run: as §1

Measured: relative growth

CCC(=O)Nc1ccc(Cl)c(Cl)c1
inactive: [1] 0.951 | [2] 1.04 | [3] 0.975 | [4] 0.984 | [5] 0.928 | [6] 1.01 | [7] 1.02 | [8] 0.817 | [9] 0.906 | [10] 0.927

COc1cccc(C(=O)NN(C(=O)c2cc(C)cc(C)c2)C(C)(C)C)c1C
inactive: [1] 0.981 | [2] 1.04 | [3] 1.01 | [4] 1.04 | [5] 0.987 | [6] 1.05 | [7] 1.12 | [8] 0.96 | [9] 0.934 | [10] 0.977

C[N+](C)(C)CCCl
inactive: [1] 0.959 | [2] 1.07 | [3] 1.03 | [4] 1.01 | [5] 1.04 | [6] 1.02 | [7] 1.07 | [8] 0.998 | [9] 0.962 | [10] 1.02

CC(COc1ccc(Oc2ccccc2)cc1)Oc1ccccn1 (stereo not given)
inactive: [1] 1.03 | [2] 1.02 | [3] 1 | [4] 1.01 | [5] 1.05 | [6] 1.01 | [7] 1.08 | [8] 0.97 | [9] 0.987 | [10] 1.14

Cc1ccc(/N=C/N(C)/C=N/c2ccc(C)cc2C)c(C)c1
inactive: [1] 0.978 | [2] 1.05 | [3] 0.973 | [4] 1.1 | [5] 0.967 | [6] 1.01 | [7] 1.11 | [8] 1.06 | [9] 0.946 | [10] 1.04

CC(Oc1ccc(Oc2nc3ccc(Cl)cc3o2)cc1)C(=O)O (stereo not given)
inactive: [1] 0.978 | [2] 0.948 | [3] 1 | [4] 0.97 | [5] 1.01 | [6] 0.962 | [7] 0.916 | [8] 1.07 | [9] 1.04 | [10] 1.12

CSc1nnc(C(C)(C)C)c(=O)n1N
inactive: [1] 0.951 | [2] 0.717 | [3] 0.997 | [4] 0.984 | [5] 1.01 | [6] 0.998 | [7] 0.948 | [8] 0.958 | [9] 0.995 | [10] 0.779

O=[N+]([O-])c1cc(C(F)(F)F)c(Cl)c([N+](=O)[O-])c1Nc1ncc(C(F)(F)F)cc1Cl
inactive: [2] 0.775
active: [1] 0.66 | [3] 0.795 | [4] 0.00358 | [5] 0.498 | [6] 0.595 | [7] 0.258 | [8] 0.109 | [9] 0.004 | [10] 0.0215

O=C(Nc1ccc(F)cc1F)c1cccnc1Oc1cccc(C(F)(F)F)c1
inactive: [1] 1.03 | [2] 1.09 | [3] 1.01 | [4] 1.05 | [5] 1.01 | [6] 1.06 | [7] 1.13 | [8] 0.66 | [9] 1.02 | [10] 1.16

Cc1cc(C)nc(Nc2ccccc2)n1
inactive: [1] 0.979 | [2] 0.925 | [3] 0.956 | [4] 1.03 | [5] 0.947 | [6] 0.99 | [7] 1.03 | [8] 0.868 | [9] 0.937 | [10] 0.984

CO/N=C(/C(=O)OC)c1ccccc1CO/N=C(\C)c1cccc(C(F)(F)F)c1
inactive: [1] 0.953 | [2] 1.13 | [3] 1 | [4] 1.04 | [5] 0.949 | [6] 0.978 | [7] 1.03 | [8] 0.921 | [9] 0.952 | [10] 1.1

CC(C1CC1)C(O)(Cn1cncn1)c1ccc(Cl)cc1 (stereo not given)
inactive: [1] 0.901 | [3] 0.955 | [4] 0.971 | [5] 0.991 | [6] 0.986 | [7] 1.03 | [8] 0.947 | [9] 1 | [10] 1.13
active: [2] 0.624

CN1COCN(Cc2cnc(Cl)s2)/C1=N\[N+](=O)[O-]
inactive: [1] 0.974 | [2] 0.927 | [3] 1.03 | [4] 1.05 | [5] 0.996 | [6] 1.04 | [7] 1.1 | [8] 1.01 | [9] 0.99 | [10] 1.05

CCc1cnc(C2=NC(C)(C(C)C)C(=O)N2)c(C(=O)O)c1 (stereo not given)
inactive: [1] 0.973 | [2] 0.912 | [3] 0.944 | [4] 1.01 | [5] 0.967 | [6] 1.01 | [7] 1.04 | [8] 0.975 | [9] 0.958 | [10] 1.03

COC(=O)Nc1nc2ccccc2[nH]1
inactive: [1] 1.03 | [2] 1.05 | [3] 0.975 | [4] 1 | [5] 1.01 | [6] 1.05 | [7] 1.08 | [8] 0.944 | [9] 0.978 | [10] 0.732

O=C(NCCc1ncc(C(F)(F)F)cc1Cl)c1ccccc1C(F)(F)F
inactive: [1] 0.967 | [2] 1.08 | [3] 0.981 | [4] 1.07 | [5] 0.964 | [6] 0.99 | [7] 1.05 | [8] 0.94 | [9] 0.971 | [10] 1.02

N#Cc1c[nH]cc1-c1cccc2c1OC(F)(F)O2
inactive: [1] 0.978 | [2] 0.952 | [3] 1 | [4] 1.03 | [5] 0.945 | [6] 0.971 | [7] 1.04 | [8] 0.932 | [9] 0.942 | [10] 0.957

CC(C)N1C(=O)N(c2ccccc2)CS/C1=N\C(C)(C)C
inactive: [1] 0.883 | [2] 1.05 | [3] 0.977 | [4] 1.02 | [5] 0.937 | [6] 1.03 | [7] 1.07 | [8] 0.931 | [9] 0.962 | [10] 1.05

CCC(C)c1ccccc1OC(=O)NC (stereo not given)
inactive: [1] 1.02 | [2] 0.95 | [3] 1.01 | [4] 1.07 | [5] 1.01 | [6] 1.04 | [7] 1.09 | [8] 1.01 | [9] 0.971 | [10] 1

CNC(=O)CSP(=S)(OC)OC
inactive: [1] 0.985 | [2] 0.984 | [3] 0.991 | [4] 1.02 | [5] 0.963 | [6] 1.02 | [7] 1.19 | [8] 1.05 | [9] 0.96 | [10] 1.07

C#CCOc1ccc(CCNC(=O)C(OCC#C)c2ccc(Cl)cc2)cc1OC (stereo not given)
inactive: [1] 0.958 | [2] 0.979 | [3] 0.988 | [4] 1.02 | [5] 0.992 | [6] 0.985 | [7] 1.07 | [8] 1.06 | [9] 0.968 | [10] 1.13

O=C(O)CNCP(=O)(O)O
inactive: [1] 0.991 | [2] 0.996 | [3] 0.994 | [4] 1.05 | [5] 0.979 | [6] 1 | [7] 1.1 | [8] 1.03 | [9] 1.01 | [10] 1.02

CCOP(=S)(OCC)Oc1nc(Cl)c(Cl)cc1Cl
inactive: [1] 0.989 | [2] 1.04 | [3] 1.01 | [4] 1.05 | [5] 0.991 | [6] 1.06 | [7] 1.08 | [8] 0.929 | [9] 0.993 | [10] 1.07

CC1(C)C(C(=O)OC(C#N)c2cccc(Oc3ccccc3)c2)C1(C)C (stereo not given)
inactive: [1] 0.893 | [2] 1.08 | [3] 1 | [4] 1.04 | [5] 0.948 | [6] 1.01 | [7] 1.01 | [8] 1.05 | [9] 1 | [10] 0.98

CC1(C)[C@H](C(=O)O[C@H](C#N)c2cccc(Oc3ccccc3)c2)[C@@H]1C=C(Br)Br
inactive: [1] 1.01 | [2] 1.04 | [3] 1.03 | [4] 1.03 | [5] 1.01 | [6] 1.06 | [7] 1.14 | [8] 1.23 | [9] 1 | [10] 1.12

CC1(C)[C@H](/C=C(\Cl)C(F)(F)F)[C@@H]1C(=O)OC(C#N)c1cccc(Oc2ccccc2)c1 (stereo not given in full)
inactive: [1] 0.983 | [2] 1.07 | [3] 1.02 | [4] 1.05 | [5] 0.999 | [6] 1.08 | [7] 1.16 | [8] 1.28 | [9] 1.01 | [10] 0.868

CCCCOC(=O)[C@H](C)Oc1ccc(Oc2ccc(C#N)cc2F)cc1
inactive: [1] 1.02 | [2] 0.985 | [3] 1.08 | [4] 1.07 | [5] 0.967 | [6] 1.06 | [7] 1.17 | [8] 1.07 | [9] 1 | [10] 1.1
